Measured values from PubChem BioAssay (NCI).
This is part of a sample that, as a whole, favours compounds with a hit. Of some 83,000 tested, about 20% had one in any assay.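 Negative percent growth values reflect cell death: -40 means 40% of the cells present at the start died, and -100 means all died.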 A number with no mark means an inactive call. The source made the active and inactive calls. The calls were made as follows: active = growth percent below 10; inactive = the rest.

system: HL-60(TB) leukemia; assay: NCI-60 one-dose screen, 48 h (100 = growth as untreated, 0 = no growth, -100 = all killed); details: 10 µM unless noted

Which growth does the source give for `COc1cc(/C=C/C(=O)c2ccc(C)cc2)ccc1Oc1nc(NCCO)nc(N2CCOCC2)n1` here?
Its growth is -26.7% (active).

With `OC1CCN(CCCOc2c3ccccc3nc3c2oc2ccc(Cl)cc23)CC1` as the molecule, how does the growth read?
Its growth is 14.4%.

Which growth does the source give for `CCOP(=O)(OCC)OC[C@]12CC[C@@H](C)[C@H](C)C1C1=CC[C@@H]3[C@@]4(C)CCCNC(C)(C)[C@@H]4CC[C@@]3(C)[C@]1(C)CC2` (some centres undefined) here?
Its growth is -67.7% (active).

For `NC(N)=Nc1ccc(Oc2cccc(NC(N)=Nc3ccc(Cl)c(C(F)(F)F)c3)c2)cn1`, which growth is on record?
Its growth is 0.375% (active).

Which growth does the source give for `O=C(CSc1nc2sc3c(c2c(=O)n1-c1ccc(Cl)cc1)CCCC3)NNC(=O)Nc1ccc(Cl)c(C(F)(F)F)c1` here?
The growth was 6.38% (active).

`O=C(O)c1ccc(-n2cc(CNc3cc(F)c(F)c(F)c3)c(-c3cccc(F)c3)n2)cc1` was tested. Which growth did it give?
Its growth is 108%.

For `Brc1cc(-c2cc(-c3ccc4c(c3)OC=CO4)[nH]n2)cs1`, which growth is on record?
The growth was 91.6%.

How did the growth turn out when `CCOc1ccc([C@H]2C(C(=O)c3ccc(Cl)cc3)C3(N[C@@H]2c2ccccc2)C(=O)Nc2ccc(Br)cc23)cc1` (some centres undefined) was run?
The growth was 15.2%.

How did the growth turn out when `CS(=O)(=O)c1ccc(-c2nn(-c3ccccc3)cc2/C=N/NC(=O)c2ccncc2)cc1` was run?
The growth was 81.1%.

For `Brc1ccc(-c2cc(-c3ccc4c(c3)OCCO4)n[nH]2)s1`, which growth is on record?
Its growth is 3.16% (active).

With `c1ccc2c(NCCCN3CCOCC3)c3oc4ccccc4c3nc2c1` as the molecule, how does the growth read?
The growth was -21.5% (active).

Which growth does the source give for `CCNC(=O)N1CCc2cc(OC)c(OCCc3ccc(OC)nc3)cc2C1c1ccc(C)cc1C` (centres undefined) here?
The growth was 8.48% (active).

How did the growth turn out when `COc1ccc(OC)c(NC(=O)CCCCCCNC(=O)C(O)(O)C(F)(F)F)c1` was run?
Its growth is 10.6%.

`CN1CCN(Cc2ccc(NC(=O)c3cncc(C#Cc4cnc(N)nc4)c3)cc2C(F)(F)F)CC1` was tested. Which growth did it give?
Its growth is 19.4%.

How did the growth turn out when `N/C(=N\C(N)=N\c1nc2ccccc2s1)c1cccc(F)c1` was run?
The growth was 83% [5 µM].

How did the growth turn out when `CCCCCc1ccc(S(=O)(=O)Nc2cccc(-c3csc(NC(=O)CN4CCN(CCO)CC4)n3)c2)cc1` was run?
The growth was 66.3%.

`CN(c1ccc(Cl)cc1)S(=O)(=O)c1ccc(-c2cnc(C3CC3)o2)cc1` was tested. Which growth did it give?
Its growth is -15.9% (active).

For `CN1CCN(c2nc(-c3csc(-c4ccncc4)n3)cc3ccccc23)CC1`, which growth is on record?
The growth was 32.2%.

With `O=C1c2c(c3c4cccnc4[nH]c3c3ccc4ccccc4c23)C(=O)N1CCN1CCCCC1` as the molecule, how does the growth read?
The growth was 35.4%.

`C#C[C@]1(O)CC[C@H]2[C@@H]3CC=C4c5sc(Nc6cccc(Cl)n6)nc5CC[C@]4(C)[C@H]3CC[C@@]21C` was tested. Which growth did it give?
Its growth is -15.6% (active).

Which growth does the source give for `COc1ccc(NC(=O)CCCCCCNC(=O)C(O)(O)C(F)(F)F)cc1` here?
Its growth is 11.3%.

For `O=C1C(N2CCN(c3ccccc3)CC2)=C(Cl)C(=O)c2ncccc21`, which growth is on record?
The growth was 4.34% (active).

With `CCCCCc1ccc(S(=O)(=O)Nc2cc(-c3csc(NC(=O)CN4CCN(C)CC4)n3)ccc2N2CCN(C)CC2)cc1` as the molecule, how does the growth read?
The growth was -48.8% (active).

Which growth does the source give for `COc1cc(OC)c(S(N)(=O)=O)cc1C(=O)/C=C/c1ccc(Cl)cc1` here?
The growth was -9% (active).

How did the growth turn out when `CCOC(=O)c1ccc(NC2=C(Cl)C(=O)c3nc(C)ccc3C2=O)cc1` was run?
The growth was 47.5%.

For `COCCNc1ccc2ncc(C#Cc3cncc(C(=O)Nc4ccc(CN5CCN(C)CC5)c(C(F)(F)F)c4)c3)n2n1`, which growth is on record?
The growth was 0.694% (active).

`CC(C)(C)n1nnnc1C(Nc1cccc2c1OCO2)c1cc2cccc3ccc4cccc1c4c32` (centres undefined) was tested. Which growth did it give?
The growth was 85.2%.

Which growth does the source give for `Cc1nn(-c2ccccc2)c2nc(CCl)[nH]c(=O)c12` here?
The growth was 33.1%.

How did the growth turn out when `CC1=C(C)C(=O)C(Nc2ccc3c(c2)OCCO3)=C(Br)C1=O` was run?
The growth was -44.2% (active).

For `COc1cccc(OC)c1-c1nnn(C)c1C(=S)N1CCN(c2ccc([N+](=O)[O-])cc2Cl)CC1`, which growth is on record?
The growth was 44.3%.

Which growth does the source give for `C[C@H](Nc1ncnc2ccc(-c3cnc(Cl)c(NS(C)(=O)=O)c3)cc12)c1ccccc1` here?
The growth was -17.6% (active).

For `O=c1c2cc(-c3ccc(F)cc3F)ccc2n(O)c(=O)n1-c1cccc(C(F)(F)F)c1`, which growth is on record?
Its growth is -50.2% (active).

How did the growth turn out when `CSc1ccc(C(=NNS(=O)(=O)c2ccc(C)cc2)c2ccc(Cl)cc2)cc1` was run?
The growth was 97.1%.

For `NC(=O)c1c(NC(=O)c2ccc(C3CCCCC3)cc2)sc2c1CCC(=O)C2`, which growth is on record?
The growth was 7.79% (active).

With `C=C(C)C(=O)O[C@H]1C[C@@]2(C)OC(=CC2=O)/C(C)=C\[C@H]2OC(=O)C(=C)[C@H]12` as the molecule, how does the growth read?
Its growth is -20.9% (active).

With `N#Cc1c(-c2ccc(Cl)cc2)nc2c(-c3ccccc3)c(Nc3ccccc3)nn2c1N` as the molecule, how does the growth read?
Its growth is 91.3%.

How did the growth turn out when `Oc1[nH]c2ccc(Cl)cc2c1N=Nc1nc(N=Nc2c(O)[nH]c3ccc(Cl)cc23)nc(N2CCCCC2)n1` was run?
Its growth is 71.5%.

Which growth does the source give for `Cc1ccc(C2CC(c3ccc(Nc4nc(NCCO)nc(Nc5ccc(Cl)cc5)n4)cc3)=Nc3c(N)nc(N)nc3N2)cc1` (centres undefined) here?
The growth was 10.2%.

With `C=C(C)[C@@H]1CC[C@]2(C(=O)NC3CCCCC3)CC[C@]3(C)[C@H](CC[C@@H]4[C@@]5(C)CC[C@H](N)C(C)(C)[C@@H]5CC[C@]43C)[C@@H]12` as the molecule, how does the growth read?
Its growth is 74.5%.
